We go through 40 molecules from PubChem BioAssay (EPA / NIEHS).

Inconclusive results are not listed. Active and inactive are the calls of the source. The calls were made as follows: active = hit-call score of the fitted dose curve at least 0.9, where 1 is the maximum; inconclusive = response in the unintended direction; inactive = score below 0.9.

The experiment in a line: Tanguay_ZF_120hpf_EYE_legacy: (Legacy) Oregon State University Tanguay Lab 120 Hour Post-fertilization zebrafish Assay for Eye Malformation (AID 2283636).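 Also: binary presence or absence of eye malformation scored by brightfield in 120 hpf larvae.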 The method, then: Tanguay_ZF_120hpf_legacy is a whole embryo, multiplexed endpoint assay using zebrafish larvae exposed for 120 hours post fertilization on a 96-well plate.Tanguay_ZF_120hpf_EYE_legacy is one of one assay component(s) measured or calculated from the Tanguay_ZF_120hpf_legacy assay. It is designed to make measurements of zebrafish development as detected with brightfield microscopy of developing zebrafish embryos.Data from the assay component Tanguay_ZF_120hpf_EYE_legacy was analyzed into 1 assay endpoints. This assay endpoint, Tanguay_ZF_120hpf_EYE_legacy, was analyzed in the positive analysis fitting direction relative to DMSO as the negative control and baseline of activity. Using a type of morphology reporter, gain-of-signal activity can be used to understand changes in developmentals as they relate to the whole embryo. To generalize the intended target to other relatable targets, this assay endpoint is annotated to the zebrafish development intended target family, where the subfamily is embryonic eye development.
Zebrafish husbandry: Tropical 5D wild-type adult zebrafish were housed in at an approximate density of 1000 per 100 gallon tank at the Sinnhuber Aquatic Research Laboratory, Oregon State University, Corvallis, OR. Each tank was kept at standard laboratory conditions of 28C on a 14-h light/10-h dark photoperiod in fish water consisting of reverse osmosis water supplemented with a commercially available salt (Instant Ocean). Spawning funnels were placed into the tanks the night prior, and embryos were collected and staged. To increase bioavailability, the chorion was enzymatically removed using pronase (63.6mg/ml, >/= 3.5U/mg, Sigma-Aldrich: P5147) at 4 hours post fertilization (hpf) using a custom automated dechorionator.Chemical exposures: Six hpf dechorionated embryos were placed 1 embryo per well in a 96-well plate prefilled with 90 ul of EM using automated embryo placement systems (AEPS). Ten microliters of each row of dilution plate 2 was added to 2 exposure plates. The final DMSO concentration used was 0.64% (vol/vol). Thirty-two embryos were also exposed to 5uM trimethyltin chloride (positive control). Plates were sealed to prevent evaporation and foil covered to reduce light exposure and kept in a 28C incubator. Embryos were statically exposed until 120 hpf. At 24 hpf, embryos were assessed for photomotor response using a custom photomotor response analysis tool (PRAT) and for developmental toxicity endpoints (MO24: mortality at 24 hpf, DP: developmental progression, SM: spontaneous movement, and NC: notochord distortion). At 120 hpf, locomotor activity was measured using Viewpoint Zebralab and assessed for 18 endpoints. Zebrafish acquisition and analysis program (ZAAP), a custom program designed to inventory, acquire, and manage zebrafish data, was used to collect developmental endpoints as either present or absent (i.e., binary responses were recorded). If mortality occurred for an embryo (at either 24 or 120 hpf), the non-mortality endpoints were not measured.
As a reminder, the AC50 is the concentration giving half of the maximal activity seen. As for `Nc1c(Cl)cc([N+](=O)[O-])cc1Cl`, the AC50 is 9.62 µM (active).

On to `CCCCSP(=O)(SCCCC)SCCCC`, for which the result was inactive.

In the case of `CC(=NC#N)N(C)Cc1ccc(Cl)nc1`, the result was inactive.

For `CCC(=NOC/C=C/Cl)C1=C(O)CC(C2CCOCC2)CC1=O` (stereo not given), the outcome was inactive.

`CCNc1nc(Cl)nc(NC(C)(C)C#N)n1`: the molecule was called inactive.

Consider `CC(C)[C@H](C(=O)O[C@H](C#N)c1cccc(Oc2ccccc2)c1)c1ccc(Cl)cc1`, for which the AC50 was 2.82 µM (active).

In the case of `CCOP(=S)(OCC)OC(Cl)C(Cl)(Cl)Cl` (stereo not given), the call was inactive.

With `CNC(=O)ON=C(SC)C(=O)N(C)C`, the molecule was classed as inactive.

For `CCOP(=O)(SC(C)CC)N1CCSC1=O` (stereo not given), the molecule was called inactive.

`CCOP(=S)(OCC)Oc1ccc([N+](=O)[O-])cc1`: the outcome was inactive.

Consider `COc1ccc(C(=CC(=O)N2CCOCC2)c2ccc(Cl)cc2)cc1OC`, for which the concentration at half-maximal activity (AC50) was 16.4 µM (active).

Regarding `CCc1cccc(CC)c1N(COC)C(=O)CCl`, the molecule was classed as inactive.

As for `Cc1cc(C2CC2)nc(Nc2ccccc2)n1`, the result was inactive.

As for `CCOC(=O)CC(SP(=O)(OC)OC)C(=O)OCC` (stereo not given), the AC50 was 12.1 µM (active).

In the case of `CC[C@H](C)[C@H]1O[C@]2(C=C[C@@H]1C)C[C@@H]1C[C@@H](C/C=C(\C)[C@@H](O[C@H]3C[C@H](OC)[C@@H](O[C@H]4C[C@H](OC)[C@@H](NC)[C@H](C)O4)[C@H](C)O3)[C@@H](C)/C=C/C=C3\CO[C@@H]4[C@H](O)C(C)=C[C@@H](C(=O)O1)[C@]34O)O2`, the molecule was called inactive.

Regarding `CNc1cnn(-c2cccc(C(F)(F)F)c2)c(=O)c1Cl`, the outcome was inactive.

With `CNC(=O)Oc1cccc2c1OC(C)(C)O2`, the result was inactive.

On to `CCCOc1nn(C(=O)NS(=O)(=O)c2ccccc2C(=O)OC)c(=O)n1C`, for which the result was inactive.

Turning to `C=C(C)[C@H]1Cc2c(ccc3c2O[C@@H]2COc4cc(OC)c(OC)cc4[C@@H]2C3=O)O1`, the molecule was classed as inactive.

Consider `CCCCOC(=O)[C@@H](C)Oc1ccc(Oc2ccc(C#N)cc2F)cc1`, for which the molecule was classed as inactive.

`CCCCN(CC)c1c([N+](=O)[O-])cc(C(F)(F)F)cc1[N+](=O)[O-]`: the outcome was inactive.

For the molecule `CC1=NNC(=O)N(/N=C/c2cccnc2)C1`, the call was inactive.

In the case of `CCCCOC(=O)c1ccccc1C(=O)O`, the molecule was called inactive.

As for `CCC(=O)Nc1ccc(Cl)c(Cl)c1`, the outcome was inactive.

`CCc1cnc(C2=NC(C)(C(C)C)C(=O)N2)c(C(=O)O)c1` (stereo not given): the outcome was inactive.

In the case of `COc1cccc(C(=O)NN(C(=O)c2cc(C)cc(C)c2)C(C)(C)C)c1C`, the call was inactive.

As for `CON=C(C(=O)OC)c1ccccc1CON=C(C)c1cccc(C(F)(F)F)c1`, the half-maximal activity concentration (AC50) is 5.22 µM (active).

For the molecule `CC(C)N(C(=O)SCC(Cl)=C(Cl)Cl)C(C)C`, the result was inactive.

Take `CNC(=O)ON=C(C)SC`: the molecule was classed as inactive.

As for `CC(C)=CC1C(C(=O)OCN2C(=O)C3=C(CCCC3)C2=O)C1(C)C` (stereo not given), the molecule was classed as inactive.

Take `CN(C)NC(=O)CCC(=O)O`: the call was inactive.

In the case of `CCCSP(=O)(OCC)SCCC`, the result was inactive.

For the molecule `CCOP(=S)(OCC)Oc1ccc2c(C)c(Cl)c(=O)oc2c1`, the call was inactive.

Regarding `CN(C)C(=O)Nc1cccc(C(F)(F)F)c1`, the molecule was called inactive.

Take `N#CSCSC#N`: the outcome was inactive.

For `Nc1nc(N)nc(NC2CC2)n1`, the molecule was called inactive.

For `COP(=O)(NC(C)=O)SC` (stereo not given), the call was inactive.

Turning to `CC1(C(=O)Nc2ccc(O)c(Cl)c2Cl)CCCCC1`, the outcome was inactive.

On to `CCOP(=O)(OCC)Oc1cc(C)nc(C(C)C)n1`, for which the call was inactive.

`S=C1NCCN1`: the molecule was classed as inactive.
